Records with an inconclusive call do not appear. Activity calls are given as the source filed them. Calls follow the shape of the dose curve; as a rule, active = well fitted cell-killing curve with a large enough effect in the repeat runs; inconclusive = weak or mixed curves, or effect the other way; inactive = no such curve, though single readings can be large or run the other way.
Experiment: qHTS assay to identify small molecule antagonists of the vitamin D receptor (VDR) signaling pathway - cell viability counter screen (AID 743225); also: nearly all actives have a fitted effect of over 50% in size
Details: VDR-bla HEK293T viability, CellTiter-Glo luminescence, 16 h; series mostly up to 61 µM; viability change, negative = cytotoxic: at the top concentration
Excerpt: U.S. Tox21 Program National Center for Advancing Translational Sciences [NCATS] NIH Chemical Genomics Center [NCGC] U.S. Environmental Protection Agency [EPA] National Institutes of Environmental Health Sciences [NIEHS] National Toxicology Program [NTP] U.S. Food and Drug Administration [FDA] Tox21 Assay Overview: The vitamin D receptor (VDR), a member of nuclear hormone receptor superfamily, plays a critical role in calcium homeostasis and bone metabolism. It is also involved in cell differentiation and growth, and thrombogenicity. To identify the compounds that inhibit VDR signaling, the VDR-UAS-bla HEK 293T cell line (Invitrogen, Carlsbad, CA, USA) containing a beta-lactamase reporter gene under the control of an upstream activator sequence (UAS) was used to screen the Tox21 10K compound library. The cytotoxicity of the Tox21 compound library against the VDR-bla cell line was tested in parallel by measuring the cell viability using CellTiter-Glo assay (Promega, Madison, WI) in the same wells.
Tox21 Assay Protocol Summary: VDR-bla cells were dispensed at 2,000 cells/5 uL of assay medium per well into black wall/clear-bottom 1536-well plates using a Multidrop Combi (Thermo Fisher Scientific, Waltham, MA) dispenser. After the assay plates were incubated at a 37C and 5% CO2 for 4 h, 23 nL of compounds dissolved in DMSO, positive controls or DMSO only was transferred to the assay plate by a Pintool station (Kalypsys, San Diego, CA), followed by addition of 1 uL of 1-alpha, 25-Dihydroxy Vitamin D3 (3 nM, final concentration in the wells) using a Bioraptr Flying Reagent Dispenser (FRD) workstation (Beckman Coulter, Indianapolis, IN). The plates were incubated at 37C and 5% CO2 for 16 h, and then 1 uL of LiveBLAzerTM B/G FRET substrate was added using a Bioraptr FRD. The plates were incubated at room temperature for 2 h and fluorescence intensity was measured by an Envision plate reader (PerkinElmer, Shelton, CT). For cell viability readout that measures cytotoxicity, 3 ul/well of CellTiter-Glo reagent was added into the assay plates using a Bioraptr FRD. After 30 min incubation at room temperature, the luminescence intensity in the plates was measured using a ViewLux plate reader (PerkinElmer).
% is scaled to controls: 0 for no effect and ±100 for the full control effect; potency is read from the fitted curve at half-maximal effect.

| SMILES | viability change, negative = cytotoxic | Potency |
| --- | --- | --- |
| N#Cc1c(F)cccc1F | 5.84% (inactive) | – |
| O=[N+]([O-])c1cccc(Cl)c1Cl | 8.42% (inactive) | – |
| CCOC(=O)[C@H](CCc1ccccc1)N[C@H]1CCc2ccccc2N(CC(=O)O)C1=O | – | 21.3 µM (active) |
| CC(O)C1CCCCC1 (stereo not given) | 2.41% (inactive) | – |
| C=C(C)C(=O)OC(C)C | -1.05% (inactive) | – |
| FC(F)(F)C(F)(F)C(F)(F)C(F)(F)C(F)(F)C(F)(F)CCI | 10.1% (inactive) | – |
| O=C(O)/C=C/c1cnc[nH]1 | 2.31% (inactive) | – |
| Cn1c(=O)c2c(ncn2CC(O)CO)n(C)c1=O (stereo not given) | 3.12% (inactive) | – |
| O=C1Nc2cc(Cl)ccc2Oc2ccccc21 | 0.851% (inactive) | – |
| Oc1ccc(C(O)CNCCCCCCNCC(O)c2ccc(O)c(O)c2)cc1O (stereo not given) | 13.1% (inactive) | – |
| CCCCOC(O)CC (stereo not given) | -1.58% (inactive) | – |
| OCC1CC2CC1C1CCC(CO)C21 (stereo not given) | -24.5% (inactive) | – |
| CCCCCCc1ccc(N)cc1 | -28% (inactive) | – |
| CC(C)=CCCC(C)CC=O (stereo not given) | 7.67% (inactive) | – |
| CCN1CCC[C@H]1CNC(=O)c1c(OC)ccc(Br)c1OC | -12.6% (inactive) | – |
| CC(=O)c1ccc2c(c1)[C@H](NC(=O)c1ccc(F)cc1)[C@@H](O)C(C)(C)O2 | -4.19% (inactive) | – |
| CCCCCC(CO)CCC (stereo not given) | 2.67% (inactive) | – |
| N#Cc1cc2ccccc2c2ccccc12 | -1.12% [at 78.8 µM] (inactive) | – |
| SC1CCCC1 | -0.724% (inactive) | – |
| O=C(O)[C@@H]1[C@H]2C[C@H]3c4[nH]c5ccccc5c4CCN3C[C@@H]2CC[C@@H]1O | 14.7% (inactive) | – |

| SMILES | viability change, negative = cytotoxic | Potency |
| --- | --- | --- |
| Cc1ccc(C(=O)C(C)CN2CCCCC2)cc1 (stereo not given) | -1.42% (inactive) | – |
| C1CCC2OC2C1 (stereo not given) | 7.06% [at 78.8 µM] (inactive) | – |
| COc1ccc(C(C)=O)cc1 | -1.41% [at 78.8 µM] (inactive) | – |
| CCCCCC/C=C/C=O | 24.4% (inactive) | – |
| CC(=O)/C=C/C1C(C)=CCCC1(C)C (stereo not given) | -1.89% (inactive) | – |
| C=CC[N+]1([C@H]2C[C@H]3[C@@H]4CC[C@H]5C[C@H](OC(C)=O)[C@@H](N6CCCCC6)C[C@]5(C)[C@H]4CC[C@]3(C)[C@H]2OC(=O)CC)CCCCC1 | 0.348% (inactive) | – |
| CN1CCN(C2=Nc3cc(Cl)ccc3Nc3ccccc32)CC1 | -4.32% (inactive) | – |
| CC(=O)N(O)CCCCCNC(=O)CCC(=O)N(O)CCCCCNC(=O)CCC(=O)N(O)CCCCCN | 1.13% (inactive) | – |
| CCCCOC(=O)/C=C\C(=O)OCCCC | -1.3% [at 78.8 µM] (inactive) | – |
| CCN(CC)CCc1nc(-c2ccccc2)no1 | -2.64% (inactive) | – |
| CCOc1ccc2[nH]cc(C(=O)NCc3ccccc3)c(=O)c2n1 | 1.94% (inactive) | – |
| CCCCCCCCCCCCCCCCCBr | -1.85% [at 28.5 µM] (inactive) | – |
| CC1CCc2cc(F)cc3c(=O)c(C(=O)O)cn1c23 (stereo not given) | 5.63% (inactive) | – |
| CN(C)CCCOc1nn(Cc2ccccc2)c2ccccc12 | -14.2% (inactive) | – |
| CCCCCCCCCC(=O)OCC | 11.7% (inactive) | – |
| CCOC(=O)C1=NN(c2ccccc2)C(=O)C1 | -11% (inactive) | – |
| CCN(CC)CCNC(C(=O)OCCC(C)C)c1ccccc1 (stereo not given) | -1.65% (inactive) | – |
| COc1ccc2[nH]c(S(=O)Cc3ncc(C)c(OC)c3C)nc2n1 (stereo not given) | -1.29% (inactive) | – |
| CC(=O)c1c(C)c([N+](=O)[O-])c(C(C)(C)C)c([N+](=O)[O-])c1C | -3.84% (inactive) | – |
| NC(N)=N/N=C/c1c(Cl)cccc1Cl | -16.5% (inactive) | – |

Source: PubChem BioAssay (Tox21)
